The values that follow come from a collection of fitness landscapes (doi:10.1016/j.celrep.2020.107928).

The full ranking holds about 81,000 sequences; the median of “one-hybrid fitness for binding parS DNA” is about -0.17, and the highest 2% start at about 0.51. Shown is part of a subset that was picked to be rich in the highest values.

The labels stand for the following.
B1: Caulobacter ParB omega fusion; a variant is named by its letters at X, in order, B8GW30 (parent)
chain: MESVVVGEPGMSEGRRGLGRGLSALLGEVDAAPAQAPGEQLGGSREAPIEILQRNPDQPRRTFREEDLEDLSNSIREKGVLQPILVRPSPDTAGEYQIVAGERAWRAAQRAGLKTVPIMVRELDDLAVLEIGIIENVQRADLNVLEEALSYKVLMEKFERTQENIAQTIGKSXSHVANXMRLLXLPDEVQSYLVSGELTAXHARAIAAAADPVALAKQIIEGGLSVRETEALARKAPNLSAGKSKGGRPPRVKDTDTQALESDLSSVLGLDVSIDHRGSTGTLTITYATLEQLDDLCNRLTRGI

Variants of B1 are the subject of this assay. In words: one-hybrid fitness for binding parS DNA (scaled: cognate 1, non-cognate 0); higher = stronger binding. Conditions: with parS DNA site. The gist of the method:
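The reporter was HIS3, with the binding site 19 bp from the promoter, in E. coli USO used for bacterial one-hybrid selection of Caulobacter ParB libraries with four specificity codons randomised. Growth was on M9 lacking histidine, with 0.1 mM IPTG and 5 mM 3-AT, for 48 hours at 37°C. Illumina sequencing covered plasmids before and after selection; three replicate libraries were pooled and variants with under 10 reads dropped. A fitness score is the log change in variant-to-wild-type read ratio, rescaled to the cognate and non-cognate references.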
As for GARV, the “one-hybrid fitness for binding parS DNA” value was ≤ 0.2.
Regarding QRMF, the “one-hybrid fitness for binding parS DNA” value is ≤ 0.2.
The value for KQTA was ≤ 0.2; that for DRTA was ≤ 0.2; that for NQTA was ≤ 0.2.
The value for NYTA was ≤ 0.2; that for RTTA was 0.612.
The value for NTTA was ≤ 0.2; that for NRTA was ≤ 0.2.
In the case of RRTA, the “one-hybrid fitness for binding parS DNA” value is 0.656.
With RQTA the figure was 0.574; with RYTA, 0.582; with DTTA, ≤ 0.2.
With EYTA the figure was ≤ 0.2; with FTDF, ≤ 0.2; with KGIS, ≤ 0.2.
The value for VCHR was ≤ 0.2; that for EKES was ≤ 0.2; that for KHQG was ≤ 0.2.
In the case of LHTY, the “one-hybrid fitness for binding parS DNA” value is ≤ 0.2.
Regarding DYTC, the “one-hybrid fitness for binding parS DNA” value was ≤ 0.2.
Regarding APHT, the “one-hybrid fitness for binding parS DNA” value is ≤ 0.2.
On to YEEE, for which the “one-hybrid fitness for binding parS DNA” value was ≤ 0.2.
The value for RHTA was 0.516; that for RDTA was ≤ 0.2; that for RSTA was 0.578.
The value for RKTA was 0.746; that for RGTA was 0.376; that for RNTA was 0.473.
On to RETA, for which the “one-hybrid fitness for binding parS DNA” value was ≤ 0.2.
On to RMTA, for which the “one-hybrid fitness for binding parS DNA” value amounted to 0.6.
The value for NLQR was ≤ 0.2.
With HMPW the figure was ≤ 0.2; with LVSL, ≤ 0.2; with QMTR, ≤ 0.2.
The value for KAGR was ≤ 0.2; that for GRLC was ≤ 0.2; that for QTFT was ≤ 0.2.
For the variant ATQR, the “one-hybrid fitness for binding parS DNA” value was ≤ 0.2.
Turning to IINN, the “one-hybrid fitness for binding parS DNA” value was ≤ 0.2.
With QNFC the figure was ≤ 0.2.
With RPTA the figure was ≤ 0.2; with EFTA, ≤ 0.2.
For the variant RWTA, the “one-hybrid fitness for binding parS DNA” value turned out to be 0.459.
With DFTA the figure was ≤ 0.2; with EITA, ≤ 0.2; with RVTA, 0.578.
For the variant NVTA, the “one-hybrid fitness for binding parS DNA” value was ≤ 0.2.
In the case of RITA, the “one-hybrid fitness for binding parS DNA” value came to 0.55.
As for RFTA, the “one-hybrid fitness for binding parS DNA” value turned out to be 0.541.
For RCTA, the “one-hybrid fitness for binding parS DNA” value amounted to 0.609.
On to DITA, for which the “one-hybrid fitness for binding parS DNA” value was ≤ 0.2.
For the variant AVTA, the “one-hybrid fitness for binding parS DNA” value is ≤ 0.2.
The value for GLTC was ≤ 0.2.
With TSQQ the figure was ≤ 0.2.
On to VYNA, for which the “one-hybrid fitness for binding parS DNA” value is ≤ 0.2.
The value for AYGG was ≤ 0.2; that for SRQV was ≤ 0.2.
As to FRFR, the “one-hybrid fitness for binding parS DNA” value is ≤ 0.2.
The value for ACAI was ≤ 0.2; that for TPWT was ≤ 0.2.
Consider GHMG, for which the “one-hybrid fitness for binding parS DNA” value is ≤ 0.2.
Turning to PGAS, the “one-hybrid fitness for binding parS DNA” value was ≤ 0.2.
The value for RATA was 0.586.
With DLTA the figure was ≤ 0.2; with NLTA, ≤ 0.2; with DATA, ≤ 0.2.
The value for RLTA was 0.599; that for HHAP was ≤ 0.2.
For the variant NDPH, the “one-hybrid fitness for binding parS DNA” value is ≤ 0.2.
Take RCLD: the “one-hybrid fitness for binding parS DNA” value was ≤ 0.2.
With KLRG the figure was ≤ 0.2; with RIAQ, ≤ 0.2; with RIFT, 0.834.
With RIAM the figure was 0.367; with RIFF, 0.297; with RIFR, ≤ 0.2.
Consider RIAT, for which the “one-hybrid fitness for binding parS DNA” value turned out to be 0.885.
With QSSH the figure was ≤ 0.2.
